Compounds without any hit were thinned out: in the full panel of roughly 83,000, 20% have a hit.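 Single-dose data. Exposure time 48 hours. Values below 10 considered active.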 Unmarked numbers belong to inactive results. Activity calls are given as the source filed them.
Experiments:
Experiment in all cases: NCI-60 one-dose screen, 48 h (100 = growth as untreated, 0 = no growth, -100 = all killed)
Conditions in all cases: 10 µM unless noted
[1] = tested on: DU-145 prostate
[2] = tested on: K-562 leukemia
[3] = tested on: MALME-3M melanoma
[4] = tested on: MDA-MB-231 breast
[5] = tested on: RXF 393 renal
[6] = tested on: SF-268 CNS
[7] = tested on: SF-295 CNS
[8] = tested on: SF-539 CNS
[9] = tested on: UACC-257 melanoma
[10] = tested on: M14 melanoma
[11] = tested on: HCT-15 colon
[12] = tested on: HT29 colon
[13] = tested on: SNB-75 CNS
[14] = tested on: SNB-19 CNS
[15] = tested on: U251 CNS
[16] = tested on: PC-3 prostate
[17] = tested on: SK-MEL-5 melanoma
[18] = tested on: UACC-62 melanoma
[19] = tested on: LOX IMVI melanoma
[20] = tested on: SK-MEL-28 melanoma

Row | Structure (SMILES) | growth [1] | growth [2] | growth [3] [%] | growth [4] | growth [5] | growth [6] | growth [7] | growth [8] | growth [9] | growth [10] | growth [11] | growth [12] | growth [13] | growth [14] [%] | growth [15] | growth [16] [%] | growth [17] | growth [18] | growth [19] | growth [20] [%]
1 | COc1ccc(-c2cc(-c3cc(OC)ccc3O)[nH]c(=O)c2C#N)cc1 | 79.8% | 23.7% | 60.7 | 45% | 81.2% | 61.3% | 54% | 39.4% | 61% | 27% | 60.2% | 28.4% | 58.9% | 65.4 | 22.5% | 52 | 31.4% | 41.4% | 40.5% | 67.5
2 | Cc1ccc(S(=O)(=O)N(CC[C@@H]2C[C@H]2c2cc3ccccc3o2)C(=O)NC2CCCCC2)cc1 | 107% | 91.1% | 96.1 | 90.1% | 106% | 98.8% | 110% | 95% | 108% | 96.5% | 92.3% | 90.8% | 102% | 99.8 | 100% | 95.6 | 101% | 78.4% | 90.5% | 95.7
3 | Nc1ccc(CCCCc2ccccc2)c(Cl)c1 | 103% | 90.1% | 106 | 91.2% | 90.3% | 83% | 104% | 91.2% | 89% | 103% | 89% | 96.3% | 75.2% | 94.6 | 77.7% | 90.1 | 96.4% | 93.4% | 99.2% | 98.8
4 | COc1ccccc1C(=O)NC(=S)Nc1ccc(-c2nc3ccccc3[nH]2)cc1 | 42.9% | 48% | 27.5 | -10.1% (active) | 49.1% | 49.2% | 61.3% | 48.1% | 94.3% | 54.3% | 59.5% | 14.8% | -62.7% (active) | 84 | 29.3% | 86 | 25.8% | 109% | 20% | 69.5
5 | Cc1cc(NS(=O)(=O)c2ccccc2)c(OS(=O)(=O)c2ccccc2)cc1C | 120% | 88.8% | 113 | 101% | 111% | 105% | 113% | 98.5% | 109% | 96.8% | 102% | 111% | 89.5% | 98.1 | 99.8% | 89.7 | 102% | 94% | 99.3% | 112
6 | COC(=O)CCCNC(=O)C(=O)c1c(O)c(O)c(C(C)C)c2cc(C)c(-c3c(C)cc4c(C(C)C)c(O)c(O)c(C(=O)C(=O)NCCCC(=O)OC)c4c3O)c(O)c12 | -0.703% (active) | 6.26% (active) | 19.7 | -16.3% (active) | -6.97% (active) | 8.13% (active) | -7.03% (active) | -1.93% (active) | -21.5% (active) | -20.7% (active) | 1.55% (active) | -22.9% (active) | 49.6% | 22.5 | -62.4% (active) | 21.4 | -68.8% (active) | -35.6% (active) | -85.6% (active) | 23.5
7 | CNC1(C#N)CCN(Cc2ccccc2)CC1 | 113% | 104% | 226 | 112% | 99.1% | 100% | 95.2% | 100% | 101% | 94% | 104% | 102% | 81.5% | 99.8 | 108% | 97.6 | 116% | 92.5% | 102% | 136
8 | CN1CCN(C(=O)[C@@]2(C)CC[C@]3(C)CC[C@]4(C)C(=CC[C@@H]5[C@@]6(C)C/C(=C/c7ccncc7)C(=O)C(C)(C)[C@@H]6CC[C@]54C)[C@@H]3C2)CC1 | 76.1% | 7.71% (active) | 42.3 | 69.4% | 46.3% | 67.9% | 63.6% | 57.7% | 40.8% | 49.8% | 30.2% | 10.9% | 62.7% | 62.7 | 32.6% | 23.8 | 39.3% | 37.8% | 28.5% | 48.7

Reference: PubChem BioAssay (NCI)
